In PubChem BioAssay (EPA / NIEHS):
Active and inactive are the calls of the source. How the source made its calls: active means hit-call score of the fitted dose curve at least 0.9, where 1 is the maximum; inactive means score below 0.9.

Assay: ATG_ISRE_CIS: Attagene CIS-FACTORIAL HepG2 Assay for human Interferon Regulatory Factor 1 (IRF1) binding to an Interferon-Stimulated Response Element (ISRE) (AID 2282948)
Conditions: HepG2 ISRE cis-reporter (Attagene), mRNA transcription readout; actives raise or lower the signal
Experimental: ATG_CIS is a cell-based, multiplexed-readout assay that uses HepG2, a human liver cell line, with measurements taken at 24 hours after chemical dosing in a 24-well plate.ATG_ISRE_CIS is one of 52 assay component(s) measured or calculated from the ATG_CIS assay. It is designed to make measurements of mRNA induction, a form of inducible reporter, as detected with fluorescence intensity signals by Reverse transcription polymerase chain reaction (RT-PCR) and Capillary electrophoresis technology.Data from the assay component ATG_ISRE_CIS was analyzed into 1 assay endpoint. This assay endpoint, ATG_ISRE_CIS, was analyzed with bidirectional fitting relative to DMSO as the negative control and baseline of activity. Using a type of inducible reporter, measures of mRNA for gain or loss-of-signal activity can be used to understand the reporter gene at the transcription factor-level as they relate to the gene IRF1. Furthermore, this assay endpoint can be referred to as a primary readout, because this assay has produced multiple assay endpoints where this one serves a reporter gene function. To generalize the intended target to other relatable targets, this assay endpoint is annotated to the dna binding intended target family, where the subfamily is interferon regulatory factors.
Human liver HepG2 cells are transiently transfected with multiple reporter transcription units (MRTUs) in 6-well plates using FuGene 6 reagent (Roche; 3 ml FuGene/1 mg DNA). The MRTU constructs are regulated by a cis-regulating element (promoter). […] A major difference between the CIS and TRANS system is that in CIS activities of endogenous TFs are measured, whereas the TRANS assay evaluates changes in activities of exogenous, chimeric NR-Gal4 proteins. […] At the end of 24 hour incubation, total RNA was isolated using TriZol reagent (Invitrogen). The isolated RNA is then reverse-transcribed using oligo(dT) primer and Mo-MLV reverse transcriptase (Invitrogen) with DNAse I (Ambion) treatment for 30 min. The one-tenth of the produced cDNA was amplified by PCR using Taq DNA polymerase (Invitrogen) and two reporter sequence-specific primers. The PCR products were fluorescently labeled by primer extension with 6-arboxyfluorescein (6-FAM) 5'-labeled reporter sequence-specific primer (2 min at 95 C, 20 s at 68 C and 10 min at 72 C) and these products were digested with 5U of HpaI (New England Biolabs) for 2h at 37 C. The fragments were purified using Qiaquick PCR columns (Qiagen), analyzed on an ABI 3130xL genetic analyzer (Applied Biosystems) with peak positions identified by using a set of X-rhodamine (ROX)-labeled MapMarker1000 molecular weight standards (BioVentures). The raw capillary electrophoresis data was processed using Attagraph software (Attagene).

| Compound | outcome | AC50 |
| --- | --- | --- |
| NC(=O)C(F)(F)C(F)(F)C(F)(F)C(F)(F)C(N)=O | inactive |  |
| CCn1c2ccccc2c2ccccc21 | inactive |  |
| NC(O)(C(F)(F)F)C(F)(F)F | inactive |  |
| O=c1[nH]cccc1O | inactive |  |
| Brc1ccccn1 | inactive |  |
| CN(C)C(C)(C)CO | inactive |  |
| CN1CN(C)CN(C)C1 |  | 74.3 µM (active) |
| CC(C)=CCCC(C)O (stereo not given) | inactive |  |
| C[C@]12CC[C@H]3C(=CCc4cc(O)ccc43)[C@@H]1CCC2=O | inactive |  |
| CC(=O)CCC(C)C | inactive |  |
| O=C(c1ccccc1)c1ccc(Cl)cc1 | inactive |  |
| OCCCCl | inactive |  |
| CCCCCCCC/C=C\CCCCCCCC(=O)OCC(O)CO (stereo not given) | inactive |  |
| COCCC(=O)OC | inactive |  |
| NCC(F)(F)C(F)(F)C(F)(F)C(F)(F)C(F)(F)C(F)(F)F | inactive |  |
| CCc1cc(Cc2cc(CC)c(N)c(CC)c2)cc(CC)c1N | inactive |  |
| CCOC(=O)C1CC(=O)C(=C(O)C2CC2)C(=O)C1 (stereo not given) | inactive |  |
| CCN(CC)c1ccc(N=Nc2ccccc2)cc1 | inactive |  |
| O=S(=O)(O)c1ccc(Cl)cc1 | inactive |  |
| Cc1ccc(O)cn1 | inactive |  |

| Compound | outcome | AC50 |
| --- | --- | --- |
| CN(N=O)C(=O)N[C@@H]1[C@@H](O)[C@H](O)[C@@H](CO)O[C@@H]1O | inactive |  |
| CCCCCCCCCCCCCC[P+](CCCC)(CCCC)CCCC | inactive |  |
| COC(=O)c1ccc(C=O)cc1 | inactive |  |
| CC(=O)C=O | inactive |  |
| O=S(=O)(O)CCC(F)(F)C(F)(F)C(F)(F)C(F)(F)F | inactive |  |
| CCCCCCCCCc1ccc(OCCO)cc1 |  | 18.7 µM (active) |
| COc1ccccc1C=O | inactive |  |
| COCCOCCC[Si](C)(O[Si](C)(C)C)O[Si](C)(C)C | inactive |  |
| O=C(Cl)C(F)(F)C(F)(F)C(F)(F)C(F)(F)C(F)(F)C(F)(F)C(F)(F)F | inactive |  |
| Brc1nc2ccccc2s1 | inactive |  |
| Nc1cc([N+](=O)[O-])cc(Cl)c1O | inactive |  |
| CCCCCCCCn1sc(Cl)c(Cl)c1=O | inactive |  |
| NC(=O)C(F)(F)C(F)(F)C(F)(F)C(F)F | inactive |  |
| O=C(c1ccccc1)c1ccc(O)cc1O | inactive |  |
| O=C(O)C(F)(F)C(F)(F)C(F)(F)OC(F)(C(F)(F)F)C(F)(F)F | inactive |  |
| CC(=O)c1ccccc1N | inactive |  |
| CCN(CC)c1ccc2c(c1)Oc1cc(N(CC)CC)ccc1C21OC(=O)c2ccccc21 |  | 55.3 µM (active) |
| C=C(C)C(=O)OCC(F)(F)C(F)(F)C(F)(F)C(F)F | inactive |  |
| N#CCCOCCC#N | inactive |  |
| CC(C)(C)c1cc(CCC(=O)NCCCCCCNC(=O)CCc2cc(C(C)(C)C)c(O)c(C(C)(C)C)c2)cc(C(C)(C)C)c1O | inactive |  |
